The list is not random: actives were taken first. Their share in the collection is about 1.3%.
CRFBP-R2 block = antagonists of CRF-BP/CRF-R2 complex, primary screen, cell-based, HEK293, calcium dye fluorescence, uHTS; CRF-induced calcium fluorescence; 350,000 compounds, 0.59% hits; AID 588475, 2011; inhibition, % at 11.8 µM;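 active means inhibition of the ligand-induced calcium signal above about 50% at the single tested concentration, limit read from the data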
LANA DNA inh = inhibitors of KSHV C-LANA binding to DNA, primary screen, biochemical, fluorescence polarization, FAM-LBS DNA, MBP-C-LANA, single point; 340,000 compounds, 0.078% hits; inhibition, % at 9 µM; Kaposi's sarcoma herpesvirus LANA C-terminal domain (residues 932-1162) DNA binding;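 active means highest replicate inhibition at or above 60% at 9 µM, even if other replicates fall short; inactive means all replicates below 60% inhibition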
CRFR2-BP ag = agonists of CRF-BP/CRF-R2 complex, primary screen, cell-based, HEK293, calcium dye fluorescence, uHTS | calcium dye fluorescence (FLIPR); percent of saturating CRF peptide response | activation, % at 13.2 µM | 350,000 compounds, 0.46% hits;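 active means activation of at least 50%, plus an integration ratio under a set limit after plate pattern correction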
Keap1 Nrf2 FP = Keap1-Nrf2 protein-protein interaction inhibitors, primary screen, biochemical, fluorescence polarization, single point | 340,000 compounds, 0.15% hits | Keap1 Kelch-Nrf2 peptide fluorescence polarization, 1536-well | inhibition, % at 9.4 µM | Kelch-like ECH-associated protein 1 (Homo sapiens), Q14145; in the data active means inhibition above about 12%;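 further: human Keap1 Kelch domain with fluorescein labeled Nrf2 9mer peptide probe; higher means more block of Keap1 binding to Nrf2 peptide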
Target sequence (Q14145 whole entry, looked up, the tested form may be a part): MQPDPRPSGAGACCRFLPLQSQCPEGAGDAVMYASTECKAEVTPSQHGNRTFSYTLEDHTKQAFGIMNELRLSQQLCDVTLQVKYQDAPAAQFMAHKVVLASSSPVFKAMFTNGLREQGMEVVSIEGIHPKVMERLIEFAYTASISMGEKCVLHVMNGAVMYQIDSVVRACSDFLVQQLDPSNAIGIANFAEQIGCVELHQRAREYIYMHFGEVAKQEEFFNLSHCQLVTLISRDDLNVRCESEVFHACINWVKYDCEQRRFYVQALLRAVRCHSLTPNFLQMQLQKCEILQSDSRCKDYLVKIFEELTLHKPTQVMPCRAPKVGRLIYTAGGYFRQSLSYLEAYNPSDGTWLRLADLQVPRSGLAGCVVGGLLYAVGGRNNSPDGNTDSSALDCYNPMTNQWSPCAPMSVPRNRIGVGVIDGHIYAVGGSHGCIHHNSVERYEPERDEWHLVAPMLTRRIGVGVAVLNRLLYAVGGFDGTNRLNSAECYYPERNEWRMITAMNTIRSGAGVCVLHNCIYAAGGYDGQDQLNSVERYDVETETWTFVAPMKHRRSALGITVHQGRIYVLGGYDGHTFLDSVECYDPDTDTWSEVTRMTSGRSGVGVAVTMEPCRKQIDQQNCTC
cardiac RTF act = cardiac RTF calcium sensitivity activators, primary screen, biochemical, IANBD-TnC fluorescence, EC20 calcium; Troponin I, cardiac muscle (Homo sapiens) + Troponin T, cardiac muscle (Homo sapiens) + …; IANBD-labeled TnC RTF fluorescence at EC20 calcium; 0% EC20 calcium, 100% full calcium; activation, % at 7.2 µM; 340,000 compounds, 0.24% hits; AID 493008, 2010;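 active means activation above the mean over all tested compounds plus 3 SD, cut at about 30% in these data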;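 further: rise in fluorescence read as greater calcium sensitivity of cardiac thin filaments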
Cardiac RTF inh = cardiac RTF calcium sensitivity inhibitors, primary screen, biochemical, IANBD-TnC fluorescence, EC70 calcium; AID 493244, 2011; inhibition, % at 7.15 µM; 340,000 compounds, 0.12% hits; Troponin I, cardiac muscle (Homo sapiens) + Troponin T, cardiac muscle (Homo sapiens) + …; IANBD-labeled cardiac RTF, Ca2+ fluorescence;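 active means inhibition above the mean inhibition of all tested compounds plus 3 SD, cut at about 17% in these data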;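 further: assay run at fixed EC70 calcium of 1.6 mM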
Each line names hits and unclear results; the compound was inactive in the other large screens.

O=C(NNc1c(Cl)cccc1Cl)c1cccs1	none
CCOC(=O)c1sc(NS(=O)(=O)c2ccccc2)nc1C	none
Cc1cc(=O)oc(C)c1C(=O)Nc1ccc2nsnc2c1	none
CCOC(=O)C(C)(C)NS(=O)(=O)c1ccc(Cl)c([N+](=O)[O-])c1	none
COC(=O)CC1SC(=O)NC1=Nc1ccc(OC)cc1 (centres undefined)	CRFBP-R2 block 73
CCCCC1(C)OC(=O)C(=Cc2ccc(N(CC)CC)cc2)C(=O)O1 (centres undefined)	CRFR2-BP ag 59
Cc1onc(-c2ccccc2)c1C(=O)NC(=S)NNC(=O)c1ccccc1O	CRFR2-BP ag 202.3
CCN(CC)c1ccc(C=Nc2ccc(C)cc2)c(O)c1	none
CCCCCC(=O)NNC(=O)c1ccc(F)cc1	CRFBP-R2 block 53.0
CSc1nc(-c2cccs2)c(C#N)c(=O)[nH]1	none
O=C(Nc1cccc2ncccc12)C12CC3CC(CC(C3)C1)C2	none
Cc1cc([N+](=O)[O-])ccc1NCc1ccccc1	CRFBP-R2 block 114
O=C(NNC(=S)NC(=O)c1ccccc1Cl)c1cccc([N+](=O)[O-])c1	CRFR2-BP ag 65
C/C=C(\C)C(=O)Nc1cccc(C2=NOC3(C2)C[C@@H](C(N)=O)N(C(=O)/C(C)=C/C)C3)c1 (some centres undefined)	none
N#CC1=C(N)Oc2cc(N)ccc2C1c1ccsc1 (centres undefined)	none
CCOC(=O)C1=C(C)NC(C)=C(C(=O)OCC)C1/C=C/c1ccccc1	none
Cc1nc(C)c(C(=O)C2=C(O)C(=O)N(CCN(C)C)C2c2cccs2)s1 (centres undefined)	none
O=C1N=c2ccccc2=C1c1sc(Nc2ccc(O)cc2)nc1O	CRFBP-R2 block 60
COc1cccc(OCC(=O)NNC(=O)c2ccc3ccccc3c2O)c1	none
CCCCC(=O)NC(=S)NNC(=O)c1ccc(Cl)cc1Cl	CRFR2-BP ag 111
Cc1c(-c2ncn[nH]2)sc(C#N)c1-c1ccccc1	CRFBP-R2 block 59
Cc1cccc(C(=O)NNC(=S)NC(=O)c2cccs2)c1	CRFR2-BP ag 154.2
C/C(=N\OCC(=O)Nc1ccc(F)c(F)c1F)c1cc2ccccc2o1	CRFBP-R2 block 54.0
N#C/C(=C\c1ccc(N2CCOCC2)o1)C(=O)NCC1CCCO1 (centres undefined)	cardiac RTF act 53
COC(=O)c1scc2c(=O)cc(C(F)(F)F)[nH]c12	CRFR2-BP ag 63
COc1ccc(C(=O)NC(=S)NNC(=O)c2cccc(C)c2)cc1	CRFR2-BP ag 131.3 (no result: LANA DNA inh, Keap1 Nrf2 FP, cardiac RTF act, Cardiac RTF inh)
COc1cccc(CC(=O)Nc2nc(-c3ccc(F)c(F)c3)cs2)c1	none
N#Cc1c(-c2cccs2)nc(SCc2ccc(Cl)cc2)[nH]c1=O	CRFBP-R2 block 55.3
COc1ccc(C(=O)NNC(=S)NC(=O)c2ccc(F)cc2)cc1Br	CRFR2-BP ag 77 (no result: LANA DNA inh, Keap1 Nrf2 FP, cardiac RTF act, Cardiac RTF inh)
CCOc1ccc(C(=O)NNC(=O)CCNC(=O)c2ccc(Br)cc2)cc1OC	none
Cc1ccc(-n2c(N)c(C#N)c(-c3ccccc3)c(C#N)c2=O)cc1	none
O=C1S/C(=C\c2ccc(N3CCOCC3)o2)C(=O)N1Cc1c(F)cccc1Cl	cardiac RTF act 100
CCn1c(CCNC(=O)c2ccccc2Cl)n[nH]c1=S	CRFBP-R2 block 82.0
COc1ccccc1NS(=O)(=O)c1ccc(N/N=C/c2c(C)nn(-c3ccccc3)c2N2CCCC2)c([N+](=O)[O-])c1	CRFBP-R2 block 55.7
N#Cc1cn(-c2ccccc2)nc1-c1ccc2c(c1)OCCO2	none
COC(=O)c1sc(NC(=S)NC(=O)c2cccc(Br)c2)nc1C	CRFR2-BP ag 60
COCC(=O)n1nc(-c2ccc(Cl)cc2)nc1NCc1ccc(F)cc1	none
CCOc1ccccc1C(C(=O)NC1CCCC1)N(Cc1ccco1)C(=O)CNC(=O)c1ccco1 (centres undefined)	none
Cc1[nH]c2ccccc2c1/C=N/Nc1nc2ccccc2[nH]1	none (no result: cardiac RTF act, Cardiac RTF inh)
CC(C)N1CCc2c(sc(NC(=O)c3ccc(S(=O)(=O)N4CCOCC4)cc3)c2C#N)C1	CRFR2-BP ag 131
Cc1[nH]c2ccccc2c1SCc1nnc(SCc2ccccc2)n1C	CRFBP-R2 block 114.5
Cc1ccc(C(=O)NCCc2ccc(S(N)(=O)=O)cc2)o1	none
COc1cccc(/C=N/NC(=O)Cn2nc(C)c([N+](=O)[O-])c2C)c1O	none
CSc1nccc(-c2sc(SC)c(C#N)c2-c2ccccc2)n1	none
COc1ccc2nc(N=NC3=C(O)CC(C)(C)CC3=O)sc2c1	CRFBP-R2 block 50.5
Nc1cccc(Oc2c(F)c(F)c(Oc3cccc(N)c3)c(F)c2F)c1	none (no result: cardiac RTF act, Cardiac RTF inh)
CCOC(=O)/C=C/C(=O)OCC(=O)Nc1ccc([N+](=O)[O-])cc1	none
CC1(C)CC(=O)C(N=Nc2ccc3ncsc3c2)=C(O)C1	none
CCOC(=O)N1CCc2c(sc(NC(=O)c3ccc(S(=O)(=O)N4CCCC4)cc3)c2C#N)C1	none
O=C(NCc1ccccc1)c1ccc2c(=O)[nH]c3c(C(=O)NCC4CCCO4)sc(=S)n3c2c1 (centres undefined)	none
C=CCOc1ccc(C2C(C(=O)c3ccco3)=C(O)C(=O)N2c2nnc(C)s2)cc1 (centres undefined)	CRFBP-R2 block 83.3
COc1cccc(CN(C(=O)COc2ccc(C)cc2)C2CCS(=O)(=O)C2)c1 (centres undefined)	none
O=C(COc1ccc(Cl)cc1Cl)Nc1ccccc1NS(=O)(=O)c1cccs1	CRFBP-R2 block 51
COc1ccc(N2C(=O)C3CC(C)=C(C)CC3C2=O)c(OC)c1 (centres undefined)	none
CC(=O)Nc1ccc(Nc2nc3ccccc3nc2NS(=O)(=O)c2ccc(Cl)c([N+](=O)[O-])c2)cc1	CRFBP-R2 block 64.6
CCN(CC)CCOc1nc(C)nc2c1oc1ccccc12	none
O=C(NC1CCCC1)c1sc(=S)n2c1[nH]c(=O)c1ccccc12	CRFR2-BP ag 87.3
Clc1ccccc1CSc1cc2c(nn1)-c1ccccc1CC2	none
CCOC(=O)C(C)(C)N(Cc1ccc(C)cc1)S(=O)(=O)c1ccc(Cl)c([N+](=O)[O-])c1	CRFBP-R2 block 67.0
CC(C)(C)C(=O)/C(=C/c1ccc(Cl)cc1)n1cncn1	CRFBP-R2 block 55

Screening results: PubChem, several laboratories
